The source made the active and inactive calls. Unless noted, no rule for the calls is given here.
Key:
[1] = HepG2 liver cancer cell viability effects, profiling panel, resazurin fluorescence, 24 h, PK04 Diversity Set (AID 1172); conditions: higher = more signal
[2] = basal S. cerevisiae growth modulation, no modifier, primary screen, OD600, strain BY4716, 24 h, basal condition (AID 1173); conditions: OD600, 24 h, higher = more signal, called active from +8 up or from −8 down
[3] = MM1S myeloma cell viability, profiling panel, resazurin fluorescence, basal, 24 h, PK04 Diversity Set (AID 1174); conditions: higher = more signal, called active from +8 up or from −8 down;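 also: MM1S multiple myeloma cell line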
[4] = target: Dihydroorotate dehydrogenase (quinone), mitochondrial (Plasmodium falciparum (isolate 3D7)) (UniProt Q08210); test: PfDHODH enzyme inhibitors, primary screen, biochemical, C-terminal His tag, absorbance 600 nm (AID 1175); conditions: DCIP absorbance 600 nm, higher = more signal, called active from +8 up or from −8 down;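 also: recombinant parasite enzyme with a five histidine tag at its C terminus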
Sequence of Dihydroorotate dehydrogenase (quinone), mitochondrial (Plasmodium falciparum (isolate 3D7)) (Q08210 whole entry, looked up): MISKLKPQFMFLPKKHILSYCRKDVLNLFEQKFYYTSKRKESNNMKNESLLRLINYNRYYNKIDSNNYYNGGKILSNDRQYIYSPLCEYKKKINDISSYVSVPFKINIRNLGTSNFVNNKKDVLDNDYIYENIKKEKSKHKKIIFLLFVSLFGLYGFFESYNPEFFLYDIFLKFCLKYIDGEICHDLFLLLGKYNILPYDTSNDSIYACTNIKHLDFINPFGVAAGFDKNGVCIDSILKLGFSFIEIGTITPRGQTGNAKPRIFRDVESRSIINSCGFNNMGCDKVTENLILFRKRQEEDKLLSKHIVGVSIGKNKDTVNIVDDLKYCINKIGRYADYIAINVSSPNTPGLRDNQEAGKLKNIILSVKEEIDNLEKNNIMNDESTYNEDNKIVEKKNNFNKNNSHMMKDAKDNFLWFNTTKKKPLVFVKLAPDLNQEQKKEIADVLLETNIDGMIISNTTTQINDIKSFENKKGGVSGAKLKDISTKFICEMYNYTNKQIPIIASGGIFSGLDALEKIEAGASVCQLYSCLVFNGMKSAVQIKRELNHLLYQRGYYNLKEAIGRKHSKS

[5] = P. aeruginosa biofilm formation inhibitors, primary screen, strain PAO1, LB-PBS medium, absorbance 600 nm (AID 1176); conditions: P. aeruginosa PAO1 growth/biofilm, A600, 12 h; higher = more signal
[6] = S. cerevisiae RM11-1a growth modifiers, primary screen, strain RM11-1a, OD600, basal, 24 h (AID 1177); conditions: OD600, 24 h, higher = more signal, called active from +8 up or from −8 down;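 also: cultures grown under basal conditions with no added stressor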
[7] = E. coli acrAB mutant growth effects, primary screen, E. coli filamentation inducers, strain DRC39, OD650, 24 h (AID 1178); conditions: higher = more signal, called active from +8 up or from −8 down;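 also: growth measured as culture turbidity by optical density at 650 nm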
[8] = E. coli acrAB mutant growth effects, primary screen, E. coli filamentation inducers, strain DRC39, OD650, 48 h (AID 1179);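 also: screen aims at cell division blockers that make cells filament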; conditions: E. coli DRC39 delta-acrAB growth, higher = more signal, called active from +8 up or from −8 down
[9] = RPMI8226 myeloma cell viability, profiling panel, resazurin fluorescence, basal, 24 h, PK04 Diversity Set (AID 1180); conditions: higher = more signal;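 also: RPMI8826 multiple myeloma cell line at 5000 cells per well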
[10] = target: E3 ubiquitin-protein ligase XIAP (Homo sapiens) (UniProt P98170); test: XIAP binders, primary screen, biophysical, small-molecule microarray, fluorescence 635 nm (AID 1181); conditions: small-molecule microarray binding, higher = more signal;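 also: score merges 667 nm emission and signal to noise over triplicate slides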
Sequence of E3 ubiquitin-protein ligase XIAP (Homo sapiens) (P98170 whole entry, looked up): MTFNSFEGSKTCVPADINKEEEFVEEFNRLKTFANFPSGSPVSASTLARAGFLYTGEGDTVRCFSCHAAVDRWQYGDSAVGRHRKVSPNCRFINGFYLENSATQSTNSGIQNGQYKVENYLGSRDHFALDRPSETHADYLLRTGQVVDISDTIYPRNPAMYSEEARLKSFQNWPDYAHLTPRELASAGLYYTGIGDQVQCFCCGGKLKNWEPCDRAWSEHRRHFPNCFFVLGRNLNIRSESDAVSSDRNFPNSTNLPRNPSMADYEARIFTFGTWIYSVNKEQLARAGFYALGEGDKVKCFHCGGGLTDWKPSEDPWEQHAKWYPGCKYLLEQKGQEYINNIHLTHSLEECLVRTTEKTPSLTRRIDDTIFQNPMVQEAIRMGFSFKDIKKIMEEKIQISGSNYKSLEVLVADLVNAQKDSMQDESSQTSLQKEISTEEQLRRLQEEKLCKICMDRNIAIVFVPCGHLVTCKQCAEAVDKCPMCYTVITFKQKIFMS

[11] = test system: XIP peptide (Xip251-270) binding; test: small-molecule binders of XIP peptide, primary screen, biochemical, small-molecule microarray, fluorescence 635/667 nm, 0.1 µg/mL protein (AID 1182); conditions: fluorescent protein binding, 635 nm, higher = more signal, called active from +8 up or from −8 down
XIP peptide (Xip251-270) = test: small-molecule binders of XIP peptide, primary screen, biochemical, small-molecule microarray, fluorescence 635/667 nm, 0.5 µg/mL protein (AID 1183); conditions: small-molecule microarray binding, fluorescence 635 nm; higher = more signal
[12] = Plasmodium falciparum growth inhibition, primary screen, strain 3D7, DAPI fluorescence, 100 nL (AID 1184);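 also: parasites grown inside human red blood cells in medium with human serum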; conditions: P. falciparum 3D7 growth, 3 d, higher = more signal
[13] = target: Homeobox protein Hox-A13 (Mus musculus) (UniProt Q62424); test: inhibitors of HoxA13-DNA binding, primary screen, biochemical, fluorescence polarization, labeled oligonucleotide (AID 1185); conditions: 15 min, higher = more signal, called active from +8 up or from −8 down
Sequence of Homeobox protein Hox-A13 (Mus musculus) (Q62424 whole entry, looked up): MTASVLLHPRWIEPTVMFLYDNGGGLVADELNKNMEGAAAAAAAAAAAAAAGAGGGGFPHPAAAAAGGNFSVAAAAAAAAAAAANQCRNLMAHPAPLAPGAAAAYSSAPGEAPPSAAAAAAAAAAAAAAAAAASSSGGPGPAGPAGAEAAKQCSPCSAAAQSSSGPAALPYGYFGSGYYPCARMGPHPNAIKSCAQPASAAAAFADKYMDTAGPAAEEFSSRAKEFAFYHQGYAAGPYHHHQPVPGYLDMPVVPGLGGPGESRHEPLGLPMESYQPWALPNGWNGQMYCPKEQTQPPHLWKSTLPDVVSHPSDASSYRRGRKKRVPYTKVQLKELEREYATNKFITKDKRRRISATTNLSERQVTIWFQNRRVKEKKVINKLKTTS

[14] = inhibitors of hydroxyurea-induced Chk1 phosphorylation, primary screen, imaging, HeLa, phospho-Chk1 antibody, percent positive cells (AID 1186); conditions: hydroxyurea-induced phospho-Chk1 immunofluorescence imaging, higher = more signal
[15] = inhibitors of hydroxyurea-induced Chk1 phosphorylation, primary screen, imaging, HeLa, phospho-Chk1 nuclear intensity (AID 1187); conditions: hydroxyurea-induced phospho-Chk1 immunofluorescence imaging, higher = more signal

Row | SMILES | z-score [1] | z-score [2] | z-score [3] | composite z-score [4] | z-score [5] | z-score [6] | z-score [7] | z-score [8] | z-score [9] | composite z-score [10] | composite z-score [11] | composite z-score (XIP peptide (Xip251-270)) | z-score [12] | z-score [13] | z-score [14] | z-score [15]
1 | C=CCC(OC(C)=O)[C@@H]1[C@@H](N(Cc2ccc(-c3cccc(C(F)(F)F)c3)o2)C(=O)Cc2ccc(OC)cc2)c2cc(OCCCO)ccc2N1C(=O)c1ccc(-c2ccccc2)cc1 (stereo partly drawn) | -1.35 | -0.0331 (inactive) | -0.0666 (inactive) | 0.821 (inactive) | -0.24 (inactive) | 0.0869 (inactive) | -0.165 (inactive) | -0.555 (inactive) | -0.197 | 0.125 | 0.169 (inactive) | -0.0425 | -2.78 | -1.67 (inactive) | 0.152 (inactive) | 0.463 (inactive)
2 | CCOC(=O)C[C@H]1[C@H](OC(=O)c2ccc(-c3ccccc3)cc2)[C@@H](NC(=O)CC(C)C)c2cc(OCCCO)ccc2N1C(=O)c1ccc2ccccc2n1 | 1 | -0.677 (inactive) | 0.722 (inactive) | -1.31 (inactive) | -0.382 (inactive) | -0.248 (inactive) | 0.102 (inactive) | 0.327 (inactive) | 0.517 | -0.134 | -0.349 (inactive) | 0.381 | -0.459 | -2.19 (inactive) | 0.319 (inactive) | 0.571 (inactive)
3 | COCCOC(=O)N1C(=O)[C@@]2(c3cc(C#CCCO)ccc31)[C@H](c1ccc(OCCO)cc1)N1[C@H](c3ccccc3)[C@H](c3ccccc3)OC(=O)[C@H]1[C@@H]2C(=O)Nc1nc2ccccc2s1 | 0.32 | 1.9 (inactive) | -0.344 (inactive) | -0.719 (inactive) | 1.56 (inactive) | 2.38 (inactive) | -0.0627 (inactive) | 0.0759 (inactive) | -0.687 | -0.124 | 0.514 (inactive) | 0.509 | 0.335 | 0.838 (inactive) | -0.0639 (inactive) | -0.355 (inactive)
4 | CCOC(=O)C1=C[C@@H](C(C)(C)C)N(S(=O)(=O)c2ccc(C)cc2)[C@H]1c1cccc2ccccc12 | -0.433 | 3.26 (inactive) | -0.835 (inactive) | 0.716 (inactive) | 0.312 (inactive) | 3.01 (inactive) | -0.624 (inactive) | -0.511 (inactive) | -2.66 | 0.307 | -0.247 (inactive) | 0.236 | -1.93 | 0.961 (inactive) | 0.721 (inactive) | 0.521 (inactive)
5 | O=C1O[C@@H](c2ccccc2)[C@@H](c2ccccc2)N2[C@@H](c3ccc(OCCO)cc3)[C@]3(C(=O)Nc4ccc(C#CC5=CCCCC5)cc43)[C@@H](C(=O)NC[C@H](O)c3ccccc3)[C@H]12 | -0.661 | 1.49 (inactive) | -1.94 (inactive) | -0.729 (inactive) | 3.14 (inactive) | 2.72 (inactive) | -0.107 (inactive) | -0.245 (inactive) | -3.11 | -0.118 | 0.127 (inactive) | 0.693 | -1.35 | 3.28 (inactive) | 0.27 (inactive) | 0.433 (inactive)
6 | C[N+](C)(C)CCCC[C@@H]1NC(=O)[C@@H]2C[C@H](C(=O)NCCCCCCN)[C@H](c3cccc(OCCO)c3)N2C1=O | -0.418 | -0.22 (inactive) | -0.0181 (inactive) | 0.441 (inactive) | -0.117 (inactive) | -0.0966 (inactive) | 0.342 (inactive) | 0.743 (inactive) | -1.3 | 0.215 | 1.52 (inactive) | 0.771 | -0.133 | -3.34 (inactive) | -0.529 (inactive) | -0.386 (inactive)
7 | Cc1ccc(N2C(=O)c3ccccc3[C@@H](C(=O)NCCCN(C)C)[C@@H]2c2ccc(CO)cc2)nc1 | 0.258 | -0.957 (inactive) | -0.252 (inactive) | -0.746 (inactive) | -0.397 (inactive) | -0.64 (inactive) | -0.152 (inactive) | 0.327 (inactive) | 0.262 | -0.102 | 1.9 (inactive) | 0.148 | -0.235 | -2.34 (inactive) | 0.026 (inactive) | -0.303 (inactive)
8 | CC(C)NC(=O)[C@@]1(C)c2ccccc2C(=O)N(Cc2ccc(OC(F)(F)F)cc2)[C@H]1c1ccc(CO)cc1 | -1.09 | 0.154 (inactive) | 0.796 (inactive) | -0.852 (inactive) | 0.559 (inactive) | 0.973 (inactive) | -0.048 (inactive) | -0.6 (inactive) | 0.959 | -0.217 | 0.697 (inactive) | 0.836 | -1.75 | -3.07 (inactive) | -0.0939 (inactive) | -0.0444 (inactive)
9 | CCCCC[C@H]1OC[C@@]23C=C(Br)[C@@H](CC12)[C@@]1(CO1)C3=O (stereo partly drawn) | 0.213 | -8.43 (active) | -0.586 (inactive) | -0.23 (inactive) | 0.248 (inactive) | -0.984 (inactive) | -0.662 (inactive) | -0.666 (inactive) | -0.0702 | 0.144 | -0.311 (inactive) | -0.332 | 1.66 | -2.47 (inactive) | -0.556 (inactive) | -0.245 (inactive)
10 | COC(=O)C(CC#Cc1ccc2c(c1)[C@]1(C(=O)N2)[C@H](c2ccc(O)cc2)N2[C@H](c3ccccc3)[C@H](c3ccccc3)OC(=O)[C@H]2[C@@H]1C(=O)NC[C@H](O)c1ccccc1)C(=O)OC | -0.0495 | 0.677 (inactive) | -0.275 (inactive) | -3.93 (inactive) | 0.87 (inactive) | 0.379 (inactive) | 0.062 (inactive) | -0.138 (inactive) | -1.37 | -0.0013 | 0.646 (inactive) | 0.42 | 0.452 | -3 (inactive) | -0.0427 (inactive) | -0.171 (inactive)
11 | CC(C)N1CC=CC23O[C@@H]4C=CCCOC(=O)C4[C@H]2C(=O)N(CCCO)[C@@H]3C1=O (stereo partly drawn) | 1.12 | -0.951 (inactive) | 0.348 (inactive) | -0.926 (inactive) | -0.276 (inactive) | 0.0977 (inactive) | -0.463 (inactive) | 0.32 (inactive) | -0.114 | 0.152 | 0.431 (inactive) | 0.598 | -2.07 | -4.97 (inactive) | -0.0561 (inactive) | -0.12 (inactive)
12 | COC(=O)[C@@]1(Cc2ccc(OC)cc2)[C@H]2c3cc(C(=O)N4CCCC4)n(CCc4c[nH]c5ccc(O)cc45)c3C[C@H]2CN1C(=O)c1ccccc1 | -0.553 | 0.532 (inactive) | -0.56 (inactive) | -0.402 (inactive) | 0.411 (inactive) | 0.7 (inactive) | 0.23 (inactive) | 0.288 (inactive) | -0.377 | 0.0401 | 0.903 (inactive) | 0.864 | -1.44 | -4.21 (inactive) | 0.336 (inactive) | 0.258 (inactive)
13 | CCCCCC1=C2CNC(C)(C(=O)OC)C=C2C(C)C1=O (stereo not drawn) | -0.901 | 2.3 (inactive) | -1.59 (inactive) | -0.455 (inactive) | 1.06 (inactive) | 1.18 (inactive) | -0.814 (inactive) | -0.193 (inactive) | -1.66 | 0.152 | -0.22 (inactive) | -0.513 | 0.157 | -5.3 (inactive) | 1.37 (inactive) | 1.45 (inactive)
14 | COc1cccc(C)c1NC(=O)O[C@H]1[C@H](OC(=O)Nc2ccc3c(c2)OCO3)[C@@H](OC(=O)Nc2ccc3c(c2)OCO3)[C@@H](OC)O[C@@H]1CO | -0.808 | 1.21 (inactive) | -1.06 (inactive) | -0.191 (inactive) | 3.29 (inactive) | 2.4 (inactive) | 1.5 (inactive) | -0.1 (inactive) | -0.939 | 0.196 | 0.519 (inactive) | -0.0963 | -2.44 | -10.8 (active) | -0.088 (inactive) | -0.224 (inactive)
15 | COCC(=C=CC[C@H](O)c1ccccc1OCCO)C[C@H](O)c1ccccn1 | 0.839 | -0.329 (inactive) | 0.324 (inactive) | -2.09 (inactive) | 0.354 (inactive) | -0.115 (inactive) | 0.696 (inactive) | 0.547 (inactive) | -0.543 | -0.102 | -0.488 (inactive) | 0.0608 | -0.259 | -4.52 (inactive) | -2.25 (inactive) | -1.6 (inactive)
16 | COc1cc(C(O)C2C=CC3C(=O)N(C)C(=O)C3N2Nc2ccccc2)cc(OC)c1OC (stereo not drawn) | -0.237 | -2.86 (inactive) | 0.162 (inactive) | 0.377 (inactive) | 0.586 (inactive) | 0.155 (inactive) | -0.654 (inactive) | -0.852 (inactive) | -0.0998 | 0.14 | 1.13 (inactive) | -0.0114 | -0.164 | -3.7 (inactive) | -0.129 (inactive) | -0.0016 (inactive)
17 | C=CC[C@]1(C(=O)N2CCCCC2)N=C(c2ccc(OCCCO)cc2)O[C@H]1c1ccccc1CN=[N+]=[N-] | 0.948 | -1.03 (inactive) | -0.398 (inactive) | -0.709 (inactive) | -0.124 (inactive) | 0.0349 (inactive) | 0.552 (inactive) | 1.11 (inactive) | 0.128 | 0.354 | 0.541 (inactive) | 0.652 | -2.57 | -3.9 (inactive) | -0.707 (inactive) | -1.06 (inactive)
18 | O=C1OCCC/C=C\[C@H]2OC34C=CCN(c5ccc6ccccc6c5)C(=O)[C@H]3N(CCO)C(=O)[C@@H]4C12 (stereo partly drawn) | -0.75 | 0.307 (inactive) | -0.997 (inactive) | 0.257 (inactive) | -0.634 (inactive) | 0.571 (inactive) | -0.937 (inactive) | -1.04 (inactive) | -0.15 | 0.275 | 0.314 (inactive) | -1.38 | -1.05 | -5.35 (inactive) | -0.234 (inactive) | -0.0994 (inactive)

From PubChem BioAssay
